This note sets out measurements from PubChem BioAssay (NCI).

This is part of a sample that, as a whole, favours compounds with a hit. Of some 83,000 tested, about 20% had one in any assay.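 Note: values are percent growth. 100 is the growth of untreated cells, values between 100 and 0 indicate rising inhibition; between -100 and 0 indicates cell death.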 Active and inactive are the calls of the source. Rule for the calls: active = growth percent below 10; inactive = the rest.

The subject of the assay is HL-60(TB) leukemia. Put plainly: NCI-60 one-dose screen, 48 h (100 = growth as untreated, 0 = no growth, -100 = all killed). The conditions noted are these: 10 µM unless noted.
With `CSc1nc2ccccc2cc1/C=C1/C=C(c2ccccc2)NC1=O`, the growth was 85.7% (inactive).

Regarding `COc1cc(/C=C/c2cc(/C=C/c3ccc(O)c(OC)c3)n(C(=O)Nc3ccc(F)c(Cl)c3)n2)ccc1O`, the growth was -28.9% (active).

On to `C=C1C(=O)O[C@H]2[C@H]1CC/C(COC(=O)CCCCC(=O)OC/C1=C/CC[C@@]3(C)O[C@H]3[C@H]3OC(=O)C(=C)[C@@H]3CC1)=C\CC[C@@]1(C)O[C@@H]21`, for which the growth is 2.37% (active).

With `[O-]/[N+](=C\c1ccc(-n2cc(Cc3ccccc3Cc3cn(-c4ccc(/C=[N+](/[O-])c5ccccc5)cc4)nn3)nn2)cc1)c1ccccc1`, the growth is 98.4% (inactive).

`COc1ccc(Cn2cc3c(c2-c2ccc(OC)cc2)CCc2cnoc2-3)cc1`: the growth is -6.74% (active).

In the case of `COc1cc(/C=C/C(=O)C(C(=O)/C=C/c2ccc(OC(=O)CCNc3nnc(C)s3)c(OC)c2)C(=O)CCNc2nnc(C)s2)ccc1OC(=O)CCNc1nnc(C)s1`, the growth was -40.1% (active).

As to `COc1cc(/C=C/C(=O)c2cccc(-n3cc(-c4ccc(Cl)cc4)[nH]c3=O)c2)cc(OC)c1OC`, the growth is 62.7% (inactive).

In the case of `O=C(Nc1cccc2c(O)c(N=Nc3ccc(S(=O)(=O)Nc4nccs4)cc3)cc(N=Nc3ccc(S(=O)(=O)Nc4nccs4)cc3)c12)C(Cl)Cl`, the growth was 102% (inactive).

Take `c1ccc2c(N=NSc3ncnc4nc[nH]c34)c3ccccc3nc2c1`: the growth was -5.76% (active).

As for `COc1cc(-c2nc(-c3nnc(-c4cccnc4)o3)c3ccccn23)cc(OC)c1OC`, the growth was 95.7% (inactive).

For the compound `CCNCC(=O)Nc1ccc(C(=O)OCC)cc1`, the growth was 88.6% (inactive).
